# Source: the supplement of paper PMC8728848
# Only a selection was taken, and the strongest signals are over-represented in it overall.
# B1: Intelectin 1 (Homo sapiens), Q8WWA0 (protein)
# chain: MNQLSFLLFLIATTRGWSTDEANTYFKEWTCSSSPSLPRSCKEIKDECPSAFDGLYFLRTENGVIYQTFCDMTSGGGGWTLVASVHENDMRGKCTVGDRWSSQQGSKAVYPEGDGNWANYNTFGSAEAATSDDYKNPGYYDIQAKDLGIWHVPNKSPMQHWRNSSLLRYRTDTGFLQTLGHNLFGIYQKYPVKYGEGKCWTDNGPVIPVVYDFGDAQKTASYYSPYGQREFTAGFVQFRVFNNERAANALCAGMRVTGCNTEHHCIGGGGYFPEASPQQCGDFSGFDWSGYGTHVGYSSSREITEAAVLLFYR
# Assays:
# Test in all cases: glycan array binding signal (z-score within array); higher = stronger binding
# Conditions in all cases: glycan notation: IUPAC condensed, linker removed
# Fuc(a1-2)Gal = target: Fuc(a1-2)Gal
# Summary of the method: (§1)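 Glycan array data were curated from 3228 arrays in the Consortium for Functional Glycomics database and kept only where the protein sequence was available. Glycan names were converted to IUPAC-condensed notation, and columns mapping to the same glycan were averaged. The binding signal is a within-array Z-score, averaged across arrays of the same protein sequence at different concentrations or buffers and across linkers. Negative Z-scores can be read as non-binding.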
# Fuc(a1-2)Gal(b1-3)GalNAc = target: Fuc(a1-2)Gal(b1-3)GalNAc
# Summary of the method: as §1
# [1] = target: Fuc(a1-2)Gal(b1-3)GalNAc(b1-3)Gal(a1-4)Gal(b1-4)Glc
# Summary of the method: as §1
# Fuc(a1-2)Gal(b1-3)GlcNAc = target: Fuc(a1-2)Gal(b1-3)GlcNAc
# Summary of the method: as §1
# [2] = target: Fuc(a1-2)Gal(b1-3)GlcNAc(b1-3)GalNAc
# Summary of the method: as §1
# [3] = target: Fuc(a1-2)Gal(b1-3)GlcNAc(b1-3)[Neu5Ac(a2-6)Gal(b1-4)GlcNAc(b1-6)]Gal(b1-4)Glc
# Summary of the method: as §1
# [4] = target: Fuc(a1-2)[Gal(a1-3)]Gal(b1-4)[Fuc(a1-3)]GlcNAc(b1-3)GalNAc
# Summary of the method: as §1
# [5] = target: Fuc(a1-2)[GalNAc(a1-3)]Gal(b1-3)GlcNAc(b1-2)Man(a1-3)[Fuc(a1-2)[GalNAc(a1-3)]Gal(b1-3)GlcNAc(b1-2)Man(a1-6)]Man(b1-4)GlcNAc(b1-4)[Fuc(a1-6)]GlcNAc
# Summary of the method: as §1
# [6] = target: Fuc(a1-2)[GalNAc(a1-3)]Gal(b1-4)GlcNAc(b1-3)Gal(b1-4)GlcNAc
# Summary of the method: as §1
# [7] = target: Fuc(a1-3)[Gal(b1-4)]GlcNAc(b1-2)Man(a1-3)[Fuc(a1-3)[Gal(b1-4)]GlcNAc(b1-2)Man(a1-6)]Man(b1-4)GlcNAc(b1-4)[Fuc(a1-6)]GlcNAc
# Summary of the method: as §1
# Gal(a1-3)GalNAc = target: Gal(a1-3)GalNAc
# Summary of the method: as §1
# [8] = target: Gal(b1-3)GalNAc(a1-3)[Fuc(a1-2)]Gal(b1-4)Glc
# Summary of the method: as §1
# [9] = target: Gal(b1-3)GlcNAc(b1-6)Gal(b1-4)GlcNAc
# Summary of the method: as §1
# [10] = target: Gal(b1-3)[Fuc(a1-4)]GlcNAc(b1-3)Gal(b1-4)GlcNAc
# Summary of the method: as §1
# [11] = target: Gal(b1-3)[Neu5Ac(b2-6)]GalNAc
# Summary of the method: as §1
# [12] = target: Gal(b1-4)GlcNAc(b1-3)Gal(b1-4)Glc
# Summary of the method: as §1
# Gal6S(b1-3)GlcNAc6S = target: Gal6S(b1-3)GlcNAc6S
# Summary of the method: as §1
# Gal6S(b1-4)Glc = target: Gal6S(b1-4)Glc
# Summary of the method: as §1
# GalNAc(b1-3)Gal = target: GalNAc(b1-3)Gal
# Summary of the method: as §1
# [13] = target: GalNAc(b1-3)Gal(a1-6)Gal(b1-4)Glc
# Summary of the method: as §1
# GalNAc(b1-3)GalNAc = target: GalNAc(b1-3)GalNAc
# Summary of the method: as §1
# [14] = target: GalNAc(b1-4)GlcNAc(b1-2)Man(a1-3)[GalNAc(b1-4)GlcNAc(b1-2)Man(a1-6)]Man(b1-4)GlcNAc(b1-4)GlcNAc
# Summary of the method: as §1
# Glc(a1-6)Glc(a1-6)Glc = target: Glc(a1-6)Glc(a1-6)Glc
# Summary of the method: as §1
# [15] = target: GlcNAc(a1-4)Gal(b1-4)GlcNAc(b1-3)Gal(b1-4)GlcNAc
# Summary of the method: as §1
# [16] = target: GlcNAc(a1-4)Gal(b1-4)GlcNAc(b1-3)Gal(b1-4)[Fuc(a1-3)]GlcNAc(b1-3)Gal(b1-4)[Fuc(a1-3)]GlcNAc
# Summary of the method: as §1
# [17] = target: GlcNAc(b1-2)Man(a1-3)[GlcNAc(b1-2)Man(a1-6)]Man(b1-4)GlcNAc(b1-4)GlcNAc
# Summary of the method: as §1
# [18] = target: GlcNAc(b1-2)[GlcNAc(b1-6)]Man(a1-6)[GlcNAc(b1-2)Man(a1-3)][GlcNAc(b1-4)]Man(b1-4)GlcNAc(b1-4)GlcNAc
# Summary of the method: as §1
# [19] = target: Man(a1-2)Man(a1-2)Man(a1-3)Man
# Summary of the method: as §1
# [20] = target: Man(a1-2)Man(a1-3)[Man(a1-2)Man(a1-6)]Man(a1-6)[Man(a1-2)Man(a1-2)Man(a1-3)]Man
# Summary of the method: as §1
# [21] = target: Man(a1-3)[Man(a1-6)]Man(a1-6)[Man(a1-3)]Man(b1-4)GlcNAc(b1-4)GlcNAc
# Summary of the method: as §1
# [22] = target: Neu5Ac(a2-3)Gal(b1-3)GlcNAc(b1-3)Gal(b1-4)GlcNAc
# Summary of the method: as §1
# [23] = target: Neu5Ac(a2-3)Gal(b1-3)[Neu5Ac(a2-3)Gal(b1-4)]GlcNAc
# Summary of the method: as §1
# [24] = target: Neu5Ac(a2-3)Gal(b1-3)[Neu5Ac(a2-6)]GalNAc
# Summary of the method: as §1
# [25] = target: Neu5Ac(a2-3)Gal(b1-4)[Fuc(a1-3)]GlcNAc(b1-3)Gal
# Summary of the method: as §1
# [26] = target: Neu5Ac(a2-8)Neu5Ac(a2-3)Gal(b1-4)Glc
# Summary of the method: as §1
# [27] = target: Neu5Ac(a2-8)Neu5Ac(a2-3)[Gal(b1-3)GalNAc(b1-4)]Gal(b1-4)Glc
# Summary of the method: as §1
# Neu5Gc(a2-6)GalNAc = target: Neu5Gc(a2-6)GalNAc
# Summary of the method: as §1
binder,measurement,setting,value
B1,glycan array binding signal (z-score),Fuc(a1-2)Gal,2.53
same,glycan array binding signal (z-score),Fuc(a1-2)Gal(b1-3)GalNAc,-0.327
same,glycan array binding signal (z-score),[1],0.742
same,glycan array binding signal (z-score),Fuc(a1-2)Gal(b1-3)GlcNAc,0.069
same,glycan array binding signal (z-score),[2],0.22
same,glycan array binding signal (z-score),[3],4.21
same,glycan array binding signal (z-score),[4],-0.244
same,glycan array binding signal (z-score),[5],1.21
same,glycan array binding signal (z-score),[6],-0.387
same,glycan array binding signal (z-score),[7],0.394
same,glycan array binding signal (z-score),Gal(a1-3)GalNAc,-0.41
same,glycan array binding signal (z-score),[8],0.06
same,glycan array binding signal (z-score),[9],0.042
same,glycan array binding signal (z-score),[10],1.33
same,glycan array binding signal (z-score),[11],2.22
same,glycan array binding signal (z-score),[12],0.614
same,glycan array binding signal (z-score),Gal6S(b1-3)GlcNAc6S,1.05
same,glycan array binding signal (z-score),Gal6S(b1-4)Glc,-0.449
same,glycan array binding signal (z-score),GalNAc(b1-3)Gal,2.09
same,glycan array binding signal (z-score),[13],-0.442
same,glycan array binding signal (z-score),GalNAc(b1-3)GalNAc,-0.802
same,glycan array binding signal (z-score),[14],0.358
same,glycan array binding signal (z-score),Glc(a1-6)Glc(a1-6)Glc,0.027
same,glycan array binding signal (z-score),[15],3.85
same,glycan array binding signal (z-score),[16],3.27
same,glycan array binding signal (z-score),[17],-0.457
same,glycan array binding signal (z-score),[18],0.148
same,glycan array binding signal (z-score),[19],1.53
same,glycan array binding signal (z-score),[20],-0.313
same,glycan array binding signal (z-score),[21],-0.432
same,glycan array binding signal (z-score),[22],0.545
same,glycan array binding signal (z-score),[23],-0.157
same,glycan array binding signal (z-score),[24],-0.094
same,glycan array binding signal (z-score),[25],-0.21
same,glycan array binding signal (z-score),[26],0.12
same,glycan array binding signal (z-score),[27],0.572
same,glycan array binding signal (z-score),Neu5Gc(a2-6)GalNAc,0.523
